We go through 86 sequences from the supplement of paper PMC12636033.

± gives the standard deviation of the averaged measurements. Whole data set: some 33,000 sequences, median “E-score (rank enrichment, -0.5 to 0.5)” near -0.0075, cut for the highest 2% near 0.23. This is one part of a sample in which the highest values are shown more often than they occur.

For the assay, the system named is WT Max(13-93) synthetic (M65Nle). As to the kind of experiment: PBM 8-mer E-score (E-score (rank enrichment, -0.5 to 0.5)); higher = stronger preferential binding. As to the method:
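Protein binding microarray (universal PBM chip covering all 10-mers in fixed probe flanks) with chemically synthesized human Max(13-93) bHLH-LZ analogs (not full-length Max) bearing noncanonical residues (hArg, Tha, Aib, Nle at 65) and aromatic Cys staples. Read-out per 8-mer (and its reverse complement): E-score (rank-based enrichment, -0.5 to 0.5) and Z-score of median probe intensity.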
Turning to ATGGTCCA, the “PBM 8-mer E-score” value was found to be -0.0964 ± 0.052.
Regarding ACCGAAGC, the “PBM 8-mer E-score” value is -0.0719 ± 0.043.
For AAGCTGGA, the “PBM 8-mer E-score” value is -0.0702 ± 0.12.
As to ACATGTCG, the “PBM 8-mer E-score” value stood at 0.14 ± 0.052.
With AAACAAAG, the “PBM 8-mer E-score” value was determined as 0.114 ± 0.032.
Take AAAGTATA: the “PBM 8-mer E-score” value was found to be 0.282 ± 0.045.
With CATGATGG, the “PBM 8-mer E-score” value is -0.0865 ± 0.045.
Next, AAGACAAT: 0.228 ± 0.075; CACACAAA: 0.103 ± 0.13; CCCGTGAG: -0.0893 ± 0.044.
As for AGTAGCGC, the “PBM 8-mer E-score” value is -0.0656 ± 0.04.
For ATTGAAAC, the “PBM 8-mer E-score” value was determined as 0.117 ± 0.092.
As to CCCTCCTC, the “PBM 8-mer E-score” value is -0.0364 ± 0.059.
Take AACCCGCT: the “PBM 8-mer E-score” value is 0.00053 ± 0.075.
With GCCCGAGC, the “PBM 8-mer E-score” value was 0.035 ± 0.06.
For the sequence ATATATAT, the “PBM 8-mer E-score” value turned out to be 0.0942 ± 0.12.
Next, AAGTGTCT: -0.104 ± 0.07.
The same measure for CTGTAAAA: 0.0812 ± 0.032; for AGGATGTG: -0.105 ± 0.014.
GCTCACGA: the “PBM 8-mer E-score” value was determined as 0.0957 ± 0.066.
In the case of AAACAAAC, the “PBM 8-mer E-score” value is 0.0359 ± 0.011.
In the case of AGTCTGGG, the “PBM 8-mer E-score” value was -0.106 ± 0.13.
Consider TATAATCA, for which the “PBM 8-mer E-score” value is 0.257 ± 0.014.
With CGACGTGA, the “PBM 8-mer E-score” value is 0.0688 ± 0.0071.
Consider ATTATATA, for which the “PBM 8-mer E-score” value is 0.125 ± 0.052.
AGGTGGGG: the “PBM 8-mer E-score” value was determined as 0.0712 ± 0.15.
As for GTCTTTAA, the “PBM 8-mer E-score” value was determined as 0.0691 ± 0.12.
For the sequence ACAATCTG, the “PBM 8-mer E-score” value is 0.065 ± 0.027.
On to ACCACTCC, for which the “PBM 8-mer E-score” value is 0.0165 ± 0.045.
As for CACGCGAC, the “PBM 8-mer E-score” value is 0.271 ± 0.066.
For AATATTAG, the “PBM 8-mer E-score” value amounted to 0.152 ± 0.15.
On to AAGTGAGT, for which the “PBM 8-mer E-score” value came out at 0.0792 ± 0.0081.
As for ACTACAAC, the “PBM 8-mer E-score” value turned out to be 0.253 ± 0.024.
The same measure for ACACGTAG: 0.0871 ± 0.035.
TAGTCAAA: the “PBM 8-mer E-score” value is 0.14 ± 0.09.
As for CGATTTCC, the “PBM 8-mer E-score” value is -0.13 ± 0.008.
Next, TGACAACA: 0.0331 ± 0.06; AGAAGTAA: 0.154 ± 0.0017; AACGCTCG: -0.131 ± 0.017.
For AACGTGTG, the “PBM 8-mer E-score” value was 0.178 ± 0.016.
On to CAGCATGG, for which the “PBM 8-mer E-score” value is 0.331 ± 0.028.
Turning to CCTCAGGC, the “PBM 8-mer E-score” value is -0.057 ± 0.056.
Consider AAGTGTAT, for which the “PBM 8-mer E-score” value is 0.149 ± 0.018.
On to AGCACAAT, for which the “PBM 8-mer E-score” value was 0.0982 ± 0.029.
On to CGACACCG, for which the “PBM 8-mer E-score” value is -0.265 ± 0.12.
As to CAACATGC, the “PBM 8-mer E-score” value is 0.119 ± 0.023.
Next, AGGGCTAT: -0.0385 ± 0.038.
Regarding TCACATGA, the “PBM 8-mer E-score” value worked out at 0.229 ± 0.011.
The same measure for GGAAGGAA: 0.0471 ± 0.045.
On to AACTATTG, for which the “PBM 8-mer E-score” value came to 0.139 ± 0.033.
As to ACACGTGC, the “PBM 8-mer E-score” value came to 0.4859 ± 0.0013.
With ATTAACTC, the “PBM 8-mer E-score” value turned out to be 0.16 ± 0.064.
With GTCATAAC, the “PBM 8-mer E-score” value was 0.0805 ± 0.074.
For the sequence TCGTGGAA, the “PBM 8-mer E-score” value was 0.163 ± 0.02.
Take TCAACTCA: the “PBM 8-mer E-score” value is -0.088 ± 0.024.
Turning to GTATTAAA, the “PBM 8-mer E-score” value is 0.188 ± 0.077.
Turning to AATATATG, the “PBM 8-mer E-score” value stood at 0.251 ± 0.011.
As to CAGCATAG, the “PBM 8-mer E-score” value is -0.0673 ± 0.062.
Consider AATAACAC, for which the “PBM 8-mer E-score” value came out at 0.0775 ± 0.12.
Consider GATGAATC, for which the “PBM 8-mer E-score” value came out at -0.0452 ± 0.013.
For ATTCAACC, the “PBM 8-mer E-score” value was determined as -0.0085 ± 0.021.
For AATTAGTC, the “PBM 8-mer E-score” value turned out to be -0.027 ± 0.071.
Next, CATATACC: -0.0092 ± 0.047; CAATGACA: 0.184 ± 0.075.
The same measure for CTTAAGTC: 0.0284 ± 0.017; for ACACACGA: 0.252 ± 0.021.
AGGGTTTA: the “PBM 8-mer E-score” value is 0.152 ± 0.0074.
Next, ATTTTCTA: 0.24 ± 0.019; CTTGCGTA: 0.0635 ± 0.052.
In the case of ATAATATA, the “PBM 8-mer E-score” value was 0.262 ± 0.069.
For the sequence ACAATACT, the “PBM 8-mer E-score” value was determined as 0.117 ± 0.14.
Regarding CAGGGTAC, the “PBM 8-mer E-score” value worked out at -0.008 ± 0.013.
With CTATGACA, the “PBM 8-mer E-score” value is 0.0275 ± 0.077.
CGCGACAC: the “PBM 8-mer E-score” value was determined as 0.045 ± 0.063.
Take CTTTGAAA: the “PBM 8-mer E-score” value was 0.0996 ± 0.023.
AACAATTG: the “PBM 8-mer E-score” value came out at 0.128 ± 0.05.
In the case of AGCATGCG, the “PBM 8-mer E-score” value is 0.326 ± 0.055.
For TAAGGAGA, the “PBM 8-mer E-score” value was 0.0617 ± 0.054.
CACGGTCG: the “PBM 8-mer E-score” value amounted to -0.27 ± 0.0093.
Next, ATAATTTA: 0.228 ± 0.014; GATATAAA: 0.0778 ± 0.026; TAATATTA: 0.37 ± 0.026.
Next, GCGTGCCC: -0.0787 ± 0.13; ACATGATA: 0.269 ± 0.038; AGTCACAC: 0.0956 ± 0.0018.
Take ATGTGAGA: the “PBM 8-mer E-score” value worked out at 0.231 ± 0.13.
